Where “and” joins values, the source holds several entries; their conditions need not be identical. Equal entries are not always repeated. The campaign covered roughly 370,000 compounds. About 3,700 (1%) were called active.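 How the source made its calls: active means activation above the mean over all tested compounds plus 3 SD (cut at about 0.9% in these data); inactive means the rest.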 The sample as a whole holds a higher share of actives than the screen did. Some compounds were tested as several samples or in several runs, with calls that do not always agree.
Each compound was assayed on Nuclear hormone receptor DAF-12 (Strongyloides stercoralis) (assay: S. stercoralis DAF-12 nuclear receptor activators, primary screen, cell-based, luminescence, HEK293, GRIP1 co-expression, lit1-tk-luc (AID 652126;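 further: 0% = DMSO-only wells and 100% = 3 µM delta7-dafachronic acid wells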)). Details: HEK293 ssDAF-12/GRIP1 lit1-tk-luc reporter, at 6.8 µM, stronger effect = higher value, % of 3 µM dafachronic acid response.

| SMILES | activation |
| --- | --- |
| OCCC1CN(Cc2cccn2-c2nccs2)CCN1CCc1ccccc1 (configuration not stated) | 1.5% (active) |
| CCCC(NC(=O)c1ccco1)c1nc2ccccc2[nH]1 (configuration not stated) | -0.66% (inactive) |
| CN1C[C@]2(C=C3CCCCC3n3c(=O)n(-c4ccccc4)c(=O)n32)N=C1NC(=O)c1ccccc1 (some centres not stated) | 0.04% (inactive) |
| c1cncc(CNc2ccnc(-c3ccc4c(c3)OCO4)n2)c1 | -1.42% (inactive) |
| O=C(CNC(=O)c1ccccc1)OC(C(=O)Nc1cc([N+](=O)[O-])ccc1F)c1ccccc1 (configuration not stated) | -2.1% (inactive) |
| C=CCN1C(=O)[C@@H](CC(=O)N2CCN(C(=O)c3ccco3)CC2)[C@]2(C(=O)OC)CCCCC=C12 | -0.85% (inactive) |
| OC(COc1ccc2ccccc2c1)CN1CCOCC1 (configuration not stated) | 0.96% (active) and -0.96% (inactive) |
| Cc1cccc(C(=O)N2CCc3c([nH]c4ccccc34)C2CC(C)C)n1 (configuration not stated) | 1.53% (active) |
| COc1ccc(-n2c(COc3ccc(C)cc3)nnc2SCC(=O)Nc2ccc(Oc3ccccc3)cc2)cc1 | -1.71% (inactive) |
| O=C(Nc1ccc(Cl)cc1)C1c2cccc[n+]2CC(=O)N1Cc1ccc2c(c1)OCO2 (configuration not stated) | 2.86% (active) |
| Cc1ccc(C(=O)C2CCN(CC(=O)NCCC(C)C)CC2)cc1 | -1.67% (inactive) |
| CC(=O)c1ccc(NC(=O)c2cc(-c3cccs3)on2)cc1 | -0.86% (inactive) |
| COc1ccc(CSc2nnc(SCC(=O)Nc3ccccc3C(F)(F)F)s2)cc1 | -1.22% (inactive) |
| Cc1ccnc(Nc2nc3ccccc3s2)n1 | 1.25% (active) |
| COc1ccc(CN(CCN2CCOCC2)C(=O)c2ccc(C)cc2)cc1OC | -0.08% (inactive) |
| COC(=O)c1cc(S(=O)(=O)N2CCN(C(=O)C3CCCO3)CC2)cn1C (configuration not stated) | -1.3% (inactive) |
| COc1ccc(N2CCN(CCNS(=O)(=O)c3ccc([N+](=O)[O-])cc3)CC2)cc1 | -1.33% (inactive) |
| Cc1ccccc1NC(=O)Cn1nnc(-c2ccccc2F)n1 | -0.75% (inactive) |
| OCCC1CN(Cc2ccc(Oc3ncccn3)cc2)CCN1CCc1ccccc1 (configuration not stated) | -0.5% (inactive) |
| Nc1ccc(C(=O)Nc2ccccc2N)cc1 | 1.55% (active) |
| C[C@H]1CCC/C=C/C(=O)c2c(O)cc(O)cc2CC(=O)O1 | -1.77% (inactive) |
| Clc1ccc(-c2cc(C3CCNCC3)[nH]n2)c(Cl)c1 | -1.62% (inactive) |
| O=C(c1ccncc1)N1CC[C@H]2[C@H](CCCN2Cc2ccc(F)cc2)C1 | -0.89% (inactive) |

| SMILES | activation |
| --- | --- |
| COc1ccccc1C(=O)CSc1nnc(-c2ccccn2)n1-c1ccccc1 | -1.43% (inactive) |
| CC(CCN1CCC(C(O)(c2ccccc2)c2ccccc2)CC1)Oc1ccc(C(F)(F)F)cc1 (configuration not stated) | -0.69% (inactive) |
| O=C(Nc1ccc2c(c1)OCCO2)C1c2ccccc2OCC(=O)N1Cc1ccccn1 (configuration not stated) | -0.32% (inactive) |
| Cc1ccc(NC(=O)COc2coc(CN3CCc4ccccc4C3)cc2=O)cc1Cl | -1.76% (inactive) |
| CC(=O)O[C@@]1(C(C)=O)CCC2[C@H]3C=C(C)C4=CC(=O)CC[C@@]4(C)C3CC[C@]21C (some centres not stated) | -1.19% (inactive) |
| CSc1nc(C)nc(C2CC2)c1C#N | -1.49% (inactive) |
| O=C(Cn1nc(C(F)(F)F)c2c1CCC2)NCc1ccc(F)cc1 | -0.8% (inactive) |
| CC(C)N1CCCCC(NC(=O)c2ccc3ccccc3c2)C1=O (configuration not stated) | -0.75% (inactive) |
| CC(C)(C)c1cnnn1-c1ccc([N+](=O)[O-])cc1 | -1.44% (inactive) |
| O=C(NCCCNC(=O)c1ccccc1Cl)c1cnccn1 | -0.77% (inactive) |
| COc1ccc(Cn2cc(COC(=O)N(C)Cc3ccccc3)nn2)cc1 | -1.12% (inactive) |
| O=C(CCCCCN1C(=O)C2C3C=CC(C3)C2C1=O)Nc1ccccc1 (configuration not stated) | -1.12% (inactive) |
| COc1ccccc1C(=O)NC1CCCCN(C(C)C)C1=O (configuration not stated) | -0.64% (inactive) |
| CCOC(=O)c1nnn(CC(=O)Nc2cccc(F)c2)c1C(=O)OCC | -1.33% (inactive) |
| C[C@@H]1COc2cccc(N3CCCC3)c2S(=O)(=O)N1C | -1.35% (inactive) |
| O=C(NCc1ccco1)C1CCCN(S(=O)(=O)c2ccc(Cl)s2)C1 (configuration not stated) | 0% (inactive) |
| CCCCNC(=O)C[C@@H]1C(=O)N(CCc2ccc(Cl)cc2)C2=CCCC[C@]21C(=O)OCC | -2.02% (inactive) |
| O=C(O)c1cccc(S(=O)(=O)N2CC=C(c3ccccc3)CC2)c1 | -1.29% (inactive) |
| Cc1ccc(NC(=O)Nc2cccc(C(F)(F)F)c2)nc1 | 4.62% (active) |
| N#Cc1c(C(F)(F)F)cc(-c2ccc(Cl)cc2)nc1SCC(=O)O | 1.77% (active) |
| COC(=O)C1CCN(C(=O)COC(=O)c2cc(S(=O)(=O)N3CCOCC3)ccc2C)CC1 | -1.23% (inactive) |
| CN(CCc1ccccc1)c1ccc([N+](=O)[O-])cn1 | -0.22% (inactive) |
| COC(CNC(=O)[C@H](Cc1ccccc1)NC1(C(=O)NC2CCCCC2)CCCCC1)OC | -1.29% (inactive) |

| SMILES | activation |
| --- | --- |
| Fc1ccc2nc(Nc3nc4c(s3)CCCC4)sc2c1 | 1.92% (active) |
| COC(=O)C1CN(CC(C)C)CCS(=O)(=O)N1Cc1ccc(C)cc1 (configuration not stated) | -0.69% (inactive) |
| CC(C)N1CCCCC(NC(=O)C(C)(C)C)C1=O (configuration not stated) | -1.27% (inactive) |
| CC(=O)c1cc(C#N)c(SCC(=O)Nc2nccs2)nc1C | -0.91% (inactive) |
| Clc1ccc(Nc2nc(-c3cccs3)cs2)nc1 | 1.83% (active) |
| O=C(c1cc(C2CCCCN2S(=O)(=O)c2ccccc2)on1)N1CCOCC1 (configuration not stated) | -1.54% (inactive) |
| COc1ccc(C2CC=C(C(=O)O)C(c3ccccc3F)N2S(=O)(=O)c2ccc(C)cc2)cc1OC (configuration not stated) | 1.37% (active) |
| CC(C)(O)C#Cc1ccc(C(=O)N2CCC(C(N)=O)(N3CCCCC3)CC2)cc1 | 1.03% (active) |
| O=C(Nc1ccccc1[N+](=O)[O-])C1C(c2ccccc2)=C1c1ccccc1 | -1.13% (inactive) |
| O=C(NCCc1ccc(C(F)(F)F)cc1)c1ccc2c(c1)OCO2 | -1.42% (inactive) |
| Cc1nc2ccccc2n1CC(O)c1ccccc1 (configuration not stated) | -1.14% (inactive) |
| Cc1ccc(CSc2nnc(SCC(=O)NN=Cc3cc(Br)ccc3F)s2)cc1 | -1.54% (inactive) |
| CCOC(=O)c1nn(-c2cccc(C)c2)cc1C(=O)c1ccccc1 | -0.86% (inactive) |
| S=C1NC(c2ccccc2)=NCN1c1ccc(Br)cc1 | -0.91% (inactive) |
| CCN(Cc1ccccc1)C(=O)CSc1nc(C)cc2c1C(=O)OC2 | -0.86% (inactive) |
| O=C(c1cn2ccccc2n1)N1CCc2c([nH]c3ccccc23)C1c1ccccn1 (configuration not stated) | 0.91% (active) |
| Nn1c(SCC(=O)Nc2nccs2)nnc1-c1ccco1 | 0.9% (active) |
| CCS(=O)(=O)c1cc([N+](=O)[O-])c(Sc2ccccc2N)s1 | 0.94% (active) |
| CC(C)C(=O)Nc1oc(-c2ccccc2)cc1C#N | -1.13% (inactive) |
| CCC1CCc2c(sc(NC(C)=O)c2C#N)C1 (configuration not stated) | -1.82% (inactive) |
| OC(COc1ccc2ccccc2c1)Cn1cncn1 (configuration not stated) | -0.42% (inactive) |
| CCCCCN1CCCCC(NC(=O)C(C)CCC)C1=O (configuration not stated) | -1.23% (inactive) |
| COC(=O)C1CN(Cc2cn(Cc3ccc(F)cc3)nn2)CCS(=O)(=O)N1Cc1ccc(Cl)cc1 (configuration not stated) | -2.03% (inactive) |

| SMILES | activation |
| --- | --- |
| CN(C)CC(=O)N[C@@H]1C[C@@H]2O[C@H](CO)CC[C@@H]2O[C@@H]1CCc1ccc(C#Cc2ccccc2)cc1 | -1.63% (inactive) |
| CCOC(=O)[C@]12CCCC=C1N(Cc1ccc(OC)cc1)C(=O)[C@@H]2CC(=O)NCc1cccs1 | -1.35% (inactive) |
| O=C(CSc1nc2ccccc2s1)N=Nc1c(O)[nH]c2ccccc12 | -1.23% (inactive) |
| O=C1CC(c2ccc3c(c2)OCO3)N=C2N(CC3CC3)C/C(=C/c3ccccc3)N12 (configuration not stated) | -1.93% (inactive) |
| COCCCNC(=O)C[C@H]1C[C@@]2(C(=O)OC)C(=C[C@H](C(C)(C)C)O[C@@H]2C)N(Cc2ccc(Cl)cc2Cl)C1=O | -0.31% (inactive) |
| CCn1c(SCC(=O)Nc2nccs2)nnc1-c1ccco1 | -1.06% (inactive) |
| CCC(=O)OCCCN1C(=O)CCC12CCC(c1ccccc1)CC2 (configuration not stated) | -0.68% (inactive) |
| CC(C)Cc1cc(C(=O)NCCc2ccccc2)no1 | 1.34% (active) |
| CCOC(=O)C1CCN(C(=O)C(C)(C)NC(=O)Nc2ccccc2Cl)CC1 | -0.72% (inactive) |
| Cc1cccc(NC(=O)c2ccc3ccccc3n2)n1 | 1.11% (active) |
| O=C(CNS(=O)(=O)c1ccccc1F)N1CCN(c2ccccn2)CC1 | -1.72% (inactive) |
| CCOC(=O)N1CCN(C(=O)C[C@@H]2C(=O)N(CCc3ccc(Cl)cc3)C3=CCCC[C@]32C(=O)OCC)CC1 | -1.59% (inactive) |
| COc1ccc(Cl)cc1NC(=O)C(C)N1CCc2ccccc21 (configuration not stated) | -1.48% (inactive) |
| NC(=O)c1c(Nc2nc3c(F)cccc3s2)sc2c1CCCC2 | 1.29% (active) |
| C=CCN(Cc1ccc2c(c1)OCO2)C(C#CC1CC1)C(C)(C)C (configuration not stated) | -1.38% (inactive) |
| Cc1ccc(NC(=O)c2ccc(Cl)nc2)cc1S(=O)(=O)N1CCOCC1 | -1.53% (inactive) |
| Cc1cc(OCc2cc(C(=O)NCc3cc(C(C)C)no3)no2)cc(C)c1Cl | 1.55% (active) |
| CC(C)c1ccc(C=NNc2ccc([N+](=O)[O-])cn2)cc1 | 1.01% (active) |
| COP(=O)(O)CNC(=O)OCc1ccccc1 | -0.73% (inactive) |
| CC(C)(C)N(CC#CCC(O)(c1ccccc1)C1CCCC1)CCO (configuration not stated) | -0.45% (inactive) |
| O=C(C1CCN(C2CCN(Cc3ccc4cc(F)ccc4n3)CC2)CC1)N1CCCC1 | 0.06% (inactive) |
| COc1ccc(Cn2ccc3ccc(-c4ccc5ccn(Cc6ccccc6C)c5c4)cc32)cc1 | -0.43% (inactive) |
| CCn1c(=O)n2n(c1=O)[C@@]1(C=C3CCCC[C@H]32)N=C(NC(=O)c2ccccc2)N(Cc2ccccc2)[C@H]1Cc1ccccc1 | -1.66% (inactive) |
